{
  "source": "PubChem BioAssay",
  "note": "The source made the active and inactive calls. No rule for the calls is given here.",
  "data": [
    {"test": "compounds altering viability of human ES cells (AID 493140);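 also: cells exposed to compounds for four days before counting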", "settings": "human embryonic stem cell survival screen; hits give high values", "values": [
      {"smiles": "CC(=O)CC(=O)[C@@]1(O)CC[C@H]2[C@@H]3C=C(C)C4=CC(=O)CC[C@@H]4[C@H]3CC[C@@]21C", "survival": "10.6 (inactive)"},
      {"smiles": "CCCCC[C@H](O)/C=C/C=C/C=C/[C@H](O)C/C=C\\CCCC(=O)O", "survival": "107 (inactive)"},
      {"smiles": "CCCCC/C=C\\C\\C=C/C=C/C=C/[C@@H](O)[C@@H](O)CCCC(=O)O", "survival": "116 (inactive)"},
      {"smiles": "CCCCCCCCCCCCC/C=C/[C@@H](O)[C@@H](N)COP(=O)(O)O", "survival": "87.9 (inactive)"},
      {"smiles": "CNC1C(O)C2O[C@H](OC3C(N)C[C@@H](N)C(O)[C@H]3O)C(N)C[C@H]2O[C@@H]1O[C@H]1OC(CO)[C@@H](N)[C@H](O)C1O", "note": "(some centres undefined)", "survival": "10.6 (inactive)"},
      {"smiles": "CCCCC/C=C\\C\\C=C/C=C/C=C/[C@@H](SCC(N)C(=O)O)[C@@H](O)CCCC(=O)O", "note": "(some centres undefined)", "survival": "107 (inactive)"},
      {"smiles": "CCCCCCCCCCCCC/C=C/[C@@H](O)[C@H](COP(=O)([O-])OCC[N+](C)(C)C)NC(=O)CCCCCCCCCCCCCCCCC", "survival": "81.8 (inactive)"},
      {"smiles": "CCCCC/C=C\\C\\C=C/C=C/C=C/[C@@H](SCC(NC(=O)CCC(N)C(=O)O)C(=O)NCC(=O)O)[C@@H](O)CCCC(=O)O", "note": "(some centres undefined)", "survival": "90.2 (inactive)"},
      {"smiles": "CCCCC/C=C\\C\\C=C/C=C/C=C/[C@@H](SCC(N)C(=O)NCC(=O)O)[C@@H](O)CCCC(=O)O", "note": "(some centres undefined)", "survival": "109 (inactive)"},
      {"smiles": "CC/C=C\\C/C=C\\C/C=C\\C/C=C\\C/C=C\\CCC(=O)O[C@H](COCCCCCCCCCCCCCCCC)COP(=O)([O-])OCC[N+](C)(C)C", "survival": "83.1 (inactive)"},
      {"smiles": "CCCCC[C@H](O)/C=C/C=C\\CCCCCCCCCC(=O)O", "survival": "73.3 (inactive)"},
      {"smiles": "CCCCC/C=C\\C/C=C\\C/C=C\\CCCCCCC(=O)O[C@H](COCCCCCCCCCCCCCCCC)COP(=O)([O-])OCC[N+](C)(C)C", "survival": "71.5 (inactive)"},
      {"smiles": "NC(=O)c1ncn([C@@H]2O[C@H](CO)[C@H](O)C2O)n1", "note": "(some centres undefined)", "survival": "1.33 (inactive)"},
      {"smiles": "CCCCCCCC[C@@H](O)/C=C/C=C/C=C\\[C@@H](O)CCCC(=O)O", "survival": "96.4 (inactive)"},
      {"smiles": "COc1ccc2nccc(C(=O)O)c2c1", "survival": "19.9 (inactive)"},
      {"smiles": "O=C(O)CCCC/C=C\\C[C@@H](O)/C=C/C=C/C=C\\[C@@H](O)CCCC(=O)O", "survival": "96.1 (inactive)"},
      {"smiles": "CN(C)CCCO[C@H]1[C@@H](C(O)CO)OC2OC(C)(C)O[C@H]21", "note": "(some centres undefined)", "survival": "7.5 (inactive)"},
      {"smiles": "CCCCC/C=C\\C=C\\C(O)CCCCCCCC(=O)O", "note": "(centres undefined)", "survival": "83.9 (inactive)"},
      {"smiles": "CCCCC/C=C\\C[C@@H](O)/C=C/C=C\\CCC(=O)O", "survival": "67.7 (inactive)"},
      {"smiles": "C=C(C)[C@@H]1CC[C@]2(CO)CC[C@]3(C)[C@H](CC[C@@H]4[C@@]5(C)CCC(O)C(C)(C)[C@@H]5CC[C@]43C)[C@@H]12", "note": "(some centres undefined)", "survival": "7.33 (inactive)"},
      {"smiles": "CCCCC[C@H](O)/C=C/C=C/C/C=C\\CCCC(=O)O", "survival": "94.8 (inactive)"},
      {"smiles": "CCCCC[C@H](O)/C=C/[C@H]1OC(=O)C[C@H](O)[C@@H]1C/C=C\\CCCC(=O)O", "survival": "110 (inactive)"},
      {"smiles": "O=c1[nH]c(=O)n([C@H]2C[C@@H](O)[C@@H](CO)O2)cc1C(F)(F)F", "survival": "0.583 (inactive)"},
      {"smiles": "CCCCCCCN[C@H]1CCC[C@@H]1CCCCCCC(=O)O", "survival": "114 (inactive)"},
      {"smiles": "CC1O[C@@H](OC2/C=C/C=C/C=C/C=C/C[C@@H](C)OC(=O)/C=C/[C@H]3O[C@@H]3C[C@H](O)C[C@]3(O)C[C@H](O)[C@@H](C(=O)O)[C@H](C2)O3)C(O)C(N)[C@@H]1O", "note": "(some centres undefined)", "survival": "28.2 (inactive)"},
      {"smiles": "C=CCN1/C(=C\\CO)[C@@H]2C[C@@H]3[C@H]1CC[C@@]31c3ccccc3N3/C=C4\\C5N(/C=C/2C31)c1ccccc1[C@@]51CC[C@@H]2[C@H]1C[C@H]4/C(=C/CO)N2CC=C", "note": "(some centres undefined)", "survival": "26.5 (inactive)"},
      {"smiles": "CC1O[C@@H](O[C@@H]2C(CO)O[C@@H](OCC3O[C@@H](OC(=O)C45CC[C@@H](C)[C@H](C)[C@H]4C4=CC[C@@H]6[C@@]7(C)C[C@@H](O)[C@H](O)[C@@](C)(CO)C7CC[C@@]6(C)[C@]4(C)CC5)C(O)[C@H](O)[C@@H]3O)C(O)[C@@H]2O)C(O)[C@@H](O)[C@H]1O", "note": "(some centres undefined)", "survival": "9.83 (inactive)"},
      {"smiles": "CC1(C)S[C@@H]2[C@H](NC(=O)C3(N)CCCCC3)C(=O)N2[C@H]1C(=O)O", "survival": "3.83 (inactive)"},
      {"smiles": "CCCCC[C@H](O)/C=C/C=C\\C/C=C\\C=C\\[C@@H](O)CCCC(=O)O", "survival": "103 (inactive)"},
      {"smiles": "Cn1cnc2nc(NCCO)nc(NCc3ccccc3)c21", "survival": "111 (inactive)"},
      {"smiles": "CCCCCC#CC[C@@H](O)/C=C/C=C/C=C\\[C@@H](O)CCCC(=O)O", "survival": "71.7 (inactive)"},
      {"smiles": "CCCCC[C@H](O)/C=C/C=C\\C/C=C\\CCCCC(=O)O", "survival": "67.2 (inactive)"},
      {"smiles": "O=[N+]([O-])c1ccc(Oc2ccc(Br)cc2)c(C(O)[P+](=O)O)c1", "note": "(centres undefined)", "survival": "83.4 (inactive)"},
      {"smiles": "CC(C)c1cc(/C=C(\\C#N)C(=O)NCCCc2ccccc2)cc(C(C)C)c1O", "survival": "124 (inactive)"},
      {"smiles": "CCCCC/C=C\\C[C@H](O)/C=C/C=C/C=C/[C@@H](O)CCCC(=O)O", "survival": "96.2 (inactive)"},
      {"smiles": "CCCCC/C=C\\C/C=C\\C/C=C\\C=C\\C1CCCC(=O)O1", "note": "(centres undefined)", "survival": "76.9 (inactive)"},
      {"smiles": "CC/C=C\\C/C=C\\C/C=C\\C/C=C\\C=C\\C(O)CCCC(=O)O", "note": "(centres undefined)", "survival": "128 (inactive)"},
      {"smiles": "NCC1OC(O[C@@H]2C(O)[C@H](OC3C(O)C(N)CC(N)C3OC3OC(CO)C(O)C(O)C3N)O[C@@H]2CO)C(N)C(O)C1O", "note": "(some centres undefined)", "survival": "5.75 (inactive)"},
      {"smiles": "CCCCC/C=C\\C/C=C\\C/C=C\\C=C\\C(O)CCCC(=O)O", "note": "(centres undefined)", "survival": "122 (inactive)"}
    ]}
  ]
}
